# About 3,300 (8.5%) of roughly 39,000 compounds were called active. Shown is part of a subset that was picked to be rich in actives.
# Test system: HepG2
# Assay: cytotoxicity call (relative viability < 0.9)
# Details: 10 µM
row,Compound,cytotoxicity call
1,C[C@H](CO)N1C[C@H](C)[C@@H](CN(C)CC2CCCCC2)OCCCC[C@H](C)Oc2ccc(NC(=O)C3CCCCC3)cc2C1=O,inactive
2,COc1cc(C)nc(SCC(N)=O)n1,inactive
3,C[C@@H]1CN([C@@H](C)CO)C(=O)Cc2cc(NC(=O)Nc3cccc4ccccc34)ccc2O[C@H]1CN(C)C(=O)NC1CCCCC1,inactive
4,O=C(C[C@H]1CC[C@H]2[C@@H](COC[C@@H](O)CN2S(=O)(=O)c2ccc(Cl)cc2)O1)NCc1ccncn1,inactive
5,Cc1ccnc(-n2c(C)ccc2C)c1,inactive
6,CNC[C@@H]1Oc2ccc(NC(=O)Cn3cnnn3)cc2C(=O)N([C@@H](C)CO)C[C@H]1C,inactive
7,C[C@@H]1CN([C@@H](C)CO)C(=O)CCCn2nncc2CO[C@@H]1CN(C)Cc1cccc2c1OCCCO2,inactive
8,COc1ccc(NC(=O)N(C)C[C@@H]2OCc3cnnn3CCCC(=O)N([C@H](C)CO)C[C@H]2C)c(OC)c1,inactive
9,O=C(C[C@H]1C[C@@H]2c3cc(NC(=O)c4ccc5c(c4)OCO5)ccc3O[C@@H]2[C@H](CO)O1)NCc1cccnc1,inactive
10,Oc1c(I)cc(Cl)c2cccnc12,active
11,CSc1cccc(NC(=O)/C=C/c2ccc(C(C)C)cc2)c1,inactive
12,C[C@@H]1CCCCO[C@H](CN(C)Cc2ccccc2)[C@H](C)CN([C@@H](C)CO)C(=O)c2cc(NC(=O)c3ccncc3)ccc2O1,inactive
13,CC(C)NC(=O)Nc1ccc2c(c1)CC(=O)N([C@H](C)CO)C[C@@H](C)[C@@H](CN(C)S(=O)(=O)c1ccc(Cl)cc1)O2,inactive
14,COc1cccc(NC(=O)N(C)C[C@@H]2OCc3ccccc3-c3c(n(C)c4ccccc34)C(=O)N([C@@H](C)CO)C[C@@H]2C)c1,inactive
15,C[C@H](CO)N1C[C@H](C)[C@@H](CN(C)S(=O)(=O)c2ccc(Cl)cc2)OCCCC[C@H](C)Oc2ccc(NC(=O)Nc3ccc(C(F)(F)F)cc3)cc2C1=O,inactive
16,C[C@H](CO)N1C[C@H](C)[C@@H](CN(C)S(=O)(=O)c2ccc(F)cc2)OCCCC[C@H](C)Oc2ccc(NC(=O)Nc3ccc4c(c3)OCO4)cc2C1=O,inactive
17,COc1ccc(C(N)=O)cc1,inactive
18,CNC(=O)C[C@H]1CC[C@@H]2[C@H](COC[C@H](O)CN2C(=O)Nc2cccc(OC)c2)O1,inactive
19,O=C(C[C@H]1C[C@@H]2c3cc(NS(=O)(=O)c4ccc(F)cc4)ccc3O[C@@H]2[C@H](CO)O1)N1CCOCC1,inactive
20,O=C(CCCCCNC(=O)OCc1ccc(CO[C@@H]2C[C@H](c3ccc(Br)cc3)C=C(C(=O)N3CCN(Cc4ccccc4)CC3)O2)cc1)NO,inactive

row,Compound,cytotoxicity call
1,COc1ccc(S(=O)(=O)Nc2ccc3c(c2)C(=O)N([C@H](C)CO)C[C@@H](C)[C@H](CN(C)Cc2ccc(-c4ccccc4)cc2)O3)cc1,inactive
2,c1ccc(-c2nn(-c3ccccc3)c3c2cnc2ccccc23)cc1,active
3,C[C@H](CO)N1C[C@H](C)[C@H](CN(C)S(=O)(=O)c2ccc(F)cc2)Oc2cc(C#Cc3ccncc3)ccc2S1(=O)=O,active
4,C[C@H](CO)N1C[C@H](C)[C@@H](CN(C)Cc2ccc(-c3ccccc3)cc2)Oc2c(NS(=O)(=O)c3cccs3)cccc2C1=O,inactive
5,C[C@@H]1CN([C@H](C)CO)C(=O)Cc2cc(NC(=O)Cc3ccccc3)ccc2O[C@H]1CN(C)Cc1ccc(Cl)c(Cl)c1,inactive
6,C[C@@H]1CN([C@H](C)CO)S(=O)(=O)c2ccc(C#C[C@@H](C)O)cc2O[C@H]1CN(C)C(=O)c1ccccc1,inactive
7,C[C@@H]1CN([C@@H](C)CO)C(=O)c2cc(NC(=O)CCN3CCOCC3)ccc2O[C@H]1CN(C)CC1CCCCC1,inactive
8,C[C@H](CO)N1C[C@H](C)[C@@H](CN(C)C(=O)Nc2ccc(C(F)(F)F)cc2)Oc2c(NC(=O)Nc3cccc4ccccc34)cccc2C1=O,active
9,Cc1ccc(S(=O)(=O)Nc2ccc3c(c2)C(=O)N([C@H](C)CO)C[C@H](C)[C@@H](CN(C)C(=O)c2ccccc2)OCCCC[C@@H](C)O3)cc1,inactive
10,O=C1C(O)=C(C2CCC(c3ccc(Cl)cc3)CC2)C(=O)c2ccccc21 (centres undefined),active
11,C[C@H](CO)N1C[C@H](C)[C@@H](CN(C)Cc2ccc(C(F)(F)F)cc2)OCCCC[C@H](C)Oc2ccc(NC(=O)CCC(F)(F)F)cc2C1=O,inactive
12,COc1ccc(NC(=O)Nc2ccc3c(c2)C(=O)N([C@@H](C)CO)C[C@@H](C)[C@H](CN(C)S(=O)(=O)c2ccccc2)OCCCC[C@H](C)O3)cc1,inactive
13,C[C@@H]1CN([C@H](C)CO)C(=O)c2cc(-c3cccnc3)cnc2O[C@@H]1CN(C)C(=O)Nc1ccc2c(c1)OCO2,inactive
14,C[C@@H](O)[C@H](N)C(=O)O,active
15,C[C@@H]1CN([C@@H](C)CO)C(=O)c2cccc(NC(=O)Nc3ccc(F)cc3)c2O[C@H]1CN(C)Cc1ccc(C(F)(F)F)cc1,inactive
16,Cc1ccnc(NC(=O)Cn2cnc3c2c(=O)n(C)c(=O)n3C)n1,inactive
17,C[C@H](CO)N1C[C@H](C)[C@H](CN(C)Cc2ccc(C(F)(F)F)cc2)Oc2c(NC(=O)Nc3cccc4ccccc34)cccc2C1=O,inactive
18,C[C@H]1CN([C@@H](C)CO)C(=O)c2cc(NC(=O)Nc3ccc(C(F)(F)F)cc3)ccc2O[C@@H]1CN(C)C(=O)Nc1ccc(F)cc1,inactive
19,C[C@H](CO)N1C[C@H](C)[C@H](CN(C)Cc2ccc(-c3ccccc3)cc2)Oc2c(NS(=O)(=O)c3ccc(F)cc3)cccc2C1=O,active
20,N#Cc1ccc(CN)cc1,inactive
